Test systems include SR leukemia; RPMI-8226 leukemia; OVCAR-8 ovarian; OVCAR-5 ovarian; OVCAR-4 ovarian; SK-OV-3 ovarian; IGROV1 ovarian; OVCAR-3 ovarian; NCI/ADR-RES ovarian.
What all share (experiment): NCI-60 one-dose screen, 48 h (100 = growth as untreated, 0 = no growth, -100 = all killed)
Holding throughout (details): 10 µM unless noted

This is part of a sample that, as a whole, favours compounds with a hit. Of some 83,000 tested, about 20% had one in any assay.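 Note: values are percent growth. 100 is the growth of untreated cells, values between 100 and 0 indicate rising inhibition; between -100 and 0 indicates cell death.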 Unmarked numbers belong to inactive results. The source made the active and inactive calls. The calls were made as follows: active = growth percent below 10; inactive = the rest.

As to `Cc1ccccc1N1C(c2ccccc2)=NNC12C=CC(=O)C=C2Cl` (stereo unspecified), the growth with SR leukemia was 90.6%; in the assay with RPMI-8226 leukemia, 109%; with OVCAR-8 ovarian, 96.7%; with OVCAR-5 ovarian, 87.8%; in the assay on OVCAR-4 ovarian, 117%; in the assay with SK-OV-3 ovarian, 90.2%. Further, the values for the growth with IGROV1 ovarian, in the assay on OVCAR-3 ovarian and in the assay on NCI/ADR-RES ovarian were 100%, 118% and 98.7%, respectively.
As to `O=C(Nc1cn[nH]c1-c1nc2ccc(CN3CCOCC3)cc2[nH]1)NC1CC1`, the growth in the assay on SR leukemia is -11.9% (active); with RPMI-8226 leukemia, 108%; in the assay on OVCAR-8 ovarian, 28.7%; with OVCAR-5 ovarian, 22.5%; with OVCAR-4 ovarian it was 78.5%; with SK-OV-3 ovarian, -5.97% (active). Besides, the growth in the assay on IGROV1 ovarian was 9.49% (active); in the assay with OVCAR-3 ovarian, 11.7%; with NCI/ADR-RES ovarian, 76.3%.
With `Cc1nc(NC(=O)N2CCC[C@H]2C(N)=O)sc1-c1ccnc(C(C)(C)C(F)(F)F)c1`, the growth is 26.2% in the assay on SR leukemia; 48.7% in the assay on RPMI-8226 leukemia; 48.5% in the assay on OVCAR-8 ovarian; 36.5% in the assay on OVCAR-5 ovarian; 72% in the assay on OVCAR-4 ovarian; -25.6% (active) in the assay on SK-OV-3 ovarian. The growth with IGROV1 ovarian is -23.5% (active); in the assay with OVCAR-3 ovarian, 39.1%; in the assay on NCI/ADR-RES ovarian it was 60.8%.
On to `Cc1ccc(-n2nc(C(C)(C)C)cc2NC(=O)NCc2cc(F)ccc2Oc2ccc3c(cnn3CCO)c2)cc1`, for which the growth with SR leukemia was 7.67% (active); with RPMI-8226 leukemia it was 18.1%; in the assay on OVCAR-8 ovarian it was 23.6%; in the assay with OVCAR-5 ovarian it was 25.7%; with OVCAR-4 ovarian it was 27.5%; with SK-OV-3 ovarian, 18.2%. Also, the growth in the assay with IGROV1 ovarian is 8.97% (active); in the assay on OVCAR-3 ovarian, 54.3%; with NCI/ADR-RES ovarian it was 21.3%.
With `Cc1cc([C@@H](C)Nc2ccccc2C(=O)O)c2nc(N3CCOCC3)cc(=O)n2c1`, the growth was 25% in the assay on SR leukemia; 71.8% with RPMI-8226 leukemia; 45.6% with OVCAR-8 ovarian; 51.8% in the assay with OVCAR-5 ovarian; 77.3% with OVCAR-4 ovarian; -13.2% (active) in the assay on SK-OV-3 ovarian. Further, the growth in the assay with IGROV1 ovarian is -4.69% (active); in the assay on OVCAR-3 ovarian, 31.1%; with NCI/ADR-RES ovarian, 58.1%.
With `COc1cc2c(cc1OCCCCCN1CCN(c3ncnc4ccccc34)CC1)N=CC1CCCN1C2=O` (stereo unspecified), the growth with SR leukemia was 0.841% (active); with RPMI-8226 leukemia, -35.6% (active); in the assay on OVCAR-8 ovarian, 1.28% (active); in the assay with OVCAR-5 ovarian, 23.8%; with OVCAR-4 ovarian it was -3.06% (active); in the assay with SK-OV-3 ovarian it was 19.5%. The growth is -38.4% (active) with IGROV1 ovarian, 1.46% (active) in the assay on OVCAR-3 ovarian and 12.8% in the assay with NCI/ADR-RES ovarian.
Regarding `Cn1c(=O)c(F)c(Nc2ccc(I)cc2F)c2c(=O)n(C[C@@H](O)CO)cnc21`, the growth is 52.4% in the assay with SR leukemia; 61.2% with RPMI-8226 leukemia; 43.9% in the assay with OVCAR-8 ovarian; 6.95% (active) in the assay on OVCAR-5 ovarian; 55.8% in the assay with OVCAR-4 ovarian; 44.8% in the assay on SK-OV-3 ovarian. The growth in the assay with IGROV1 ovarian was 10.5%; in the assay on OVCAR-3 ovarian, 86.9%; in the assay with NCI/ADR-RES ovarian, 60.6%.
Consider `C1=C\COCc2cc(ccc2OCCN2CCCC2)Nc2nccc(n2)-c2cccc(c2)COC/1`, for which the growth with SR leukemia is -8.75% (active); in the assay on RPMI-8226 leukemia, -32% (active); with OVCAR-8 ovarian, 6.66% (active); in the assay with OVCAR-5 ovarian, -6.58% (active); in the assay on OVCAR-4 ovarian, -4.87% (active); in the assay with SK-OV-3 ovarian it was -27.6% (active). In addition, the growth is -18.7% (active) with IGROV1 ovarian, 2.03% (active) in the assay with OVCAR-3 ovarian and 0.945% (active) in the assay with NCI/ADR-RES ovarian.
As for `Cc1[nH]c(/C=C2\C(=O)Nc3ccc(F)cc32)c(C)c1C(=O)NC[C@H](O)CN1CCOCC1`, the growth with SR leukemia was -2.38% (active); in the assay on RPMI-8226 leukemia, 49.4%; in the assay on OVCAR-8 ovarian, 42.6%; in the assay on OVCAR-5 ovarian, 15.1%; in the assay with OVCAR-4 ovarian it was 50.6%; in the assay with SK-OV-3 ovarian, 3.3% (active). Also, the growth in the assay on IGROV1 ovarian is 19.6%; in the assay with OVCAR-3 ovarian, 70.3%; in the assay with NCI/ADR-RES ovarian, 64.7%.
On to `Cc1ccc(NC(=O)Nc2ccc(Nc3ncnc4sc5c(c34)CCOC5)cc2)cc1Cl`, for which the growth with SR leukemia is 89%; with RPMI-8226 leukemia, 105%; in the assay on OVCAR-8 ovarian, 91.9%; with OVCAR-5 ovarian, 114%; with OVCAR-4 ovarian, 121%; in the assay on SK-OV-3 ovarian, 73.4%. The growth with IGROV1 ovarian was 99.1%; in the assay on OVCAR-3 ovarian, 102%; in the assay with NCI/ADR-RES ovarian, 106%.
On to `Cc1cc(-c2cc(O)ccc2Cl)cc2nnc(Nc3ccc(OCCN4CCCC4)cc3)nc12`, for which the growth in the assay on SR leukemia is -35% (active); in the assay on RPMI-8226 leukemia, -43.9% (active); with OVCAR-8 ovarian, -63.6% (active); with OVCAR-5 ovarian, -83.5% (active); in the assay with OVCAR-4 ovarian, -81.9% (active); in the assay on SK-OV-3 ovarian, -77.7% (active). In addition, the growth in the assay with IGROV1 ovarian was -60.2% (active); with OVCAR-3 ovarian it was -79.7% (active); in the assay on NCI/ADR-RES ovarian, -69.3% (active).
For the molecule `C#Cc1cccc(Nc2ncnc3cc(OCCOC)c(OCCOC)cc23)c1`, the growth with SR leukemia is 51.3%; in the assay on RPMI-8226 leukemia it was 70.1%; in the assay on OVCAR-8 ovarian, 40.4%; with OVCAR-5 ovarian it was 48.4%; with OVCAR-4 ovarian it was 54.3%; in the assay on SK-OV-3 ovarian, -21.9% (active). Also, the growth was 8.02% (active) with IGROV1 ovarian, 64.2% in the assay with OVCAR-3 ovarian and 56.9% in the assay with NCI/ADR-RES ovarian.
For `CN(C)C[C@@H]1CCn2cc(c3ccccc32)C2=C(C(=O)NC2=O)c2cn(c3ccccc23)CCO1`, the growth in the assay with SR leukemia is -11.8% (active); in the assay with RPMI-8226 leukemia it was -18.8% (active); with OVCAR-8 ovarian, -0.0404% (active); in the assay on OVCAR-5 ovarian it was -7.31% (active); with OVCAR-4 ovarian it was -45.9% (active); with SK-OV-3 ovarian, 6.11% (active). Moreover, the results for the growth with IGROV1 ovarian, in the assay with OVCAR-3 ovarian and in the assay with NCI/ADR-RES ovarian were -13.1% (active), 1.36% (active) and 6.82% (active), respectively.
Consider `CCc1cc2c(cc1N1CCC(N3CCOCC3)CC1)C(C)(C)c1[nH]c3cc(C#N)ccc3c1C2=O`, for which the growth in the assay with SR leukemia was -3.84% (active); in the assay with RPMI-8226 leukemia it was 15.7%; in the assay on OVCAR-8 ovarian, -11.3% (active); in the assay with OVCAR-5 ovarian it was -8.72% (active); with OVCAR-4 ovarian, -50.9% (active); in the assay with SK-OV-3 ovarian, -22.5% (active). In addition, the growth with IGROV1 ovarian was -41.6% (active); in the assay on OVCAR-3 ovarian, 4.44% (active); with NCI/ADR-RES ovarian it was -1.18% (active).

These data come from PubChem BioAssay (NCI).
